Reference: paper PMC12820563, “FoxP3 forms a head-to-head dimer in vivo and stabilizes its multimerization on adjacent microsatellites”
Whole data set: some 16,000 sequences, median “rpm ratio (pull-down/input)” near 0.5, cut for the highest 2% near 5.5. The entries come from a sample that favours the highest values as a whole.

What follows are sequences tested against T1, MBP-FoxP3dN (Mus musculus, UniProt Q99JB6 188-423) (assay: PD-seq (MBP pull-down with sequencing); 20 mM Tris-HCl pH 7.5, 100 mM NaCl, 1.5 mM MgCl2, 0.4 uM protein, 0.1 uM dsDNA library, 30 min, room temperature, amylose pull-down; high values mean tight binding). Conditions: protein: recombinant; tags: His6-MBP; chain copies: 2; dsDNA, one strand shown.
T1 sequence: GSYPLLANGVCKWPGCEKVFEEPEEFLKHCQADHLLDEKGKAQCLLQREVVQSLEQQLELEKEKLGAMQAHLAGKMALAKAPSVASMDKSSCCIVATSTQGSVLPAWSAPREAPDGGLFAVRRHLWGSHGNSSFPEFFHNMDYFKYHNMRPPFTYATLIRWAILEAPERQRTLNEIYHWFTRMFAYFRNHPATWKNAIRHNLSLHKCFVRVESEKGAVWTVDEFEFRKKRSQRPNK
Summary of the method: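 Binding is reads-per-million enrichment of pull-down over input, with replicates pooled. It comes from 30 min room-temperature incubation in Tris pH 7.5 buffer with NaCl and MgCl2 of 0.4 µM His6-MBP-tagged, N-terminally truncated mouse FoxP3 or FoxP1 fragment from E. coli with 0.1 µM Klenow-filled degenerate double-stranded DNA library, followed by amylose resin capture, three washes and Illumina sequencing of the released DNA.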

Sequence	binding signal
GATGATTGTTCTCCCAGCTGATGAATTTGGGTGGTCGAGTAAACAAATTTTCCTAATCTTTCTGTTCAAGCGCCATCTAC	0.682 RPM ratio (pull-down/input)
GATGATTGTTCTCCCAGCTGATGAATTATCAGCCTCGAGTAAACAAATTTTCCTAATCTTTCTGTTCAAGCGCCATCTAC	0.468 RPM ratio (pull-down/input)
GATGATTGTTCTCCCAGCTGATGAATTTGGCTGTTCGAGTAAACAAATTTTCCTAATCTTTCTGTTCAAGCGCCATCTAC	1.17 RPM ratio (pull-down/input)
GATGATTGTTCTCCCAGCTGATGAATTTGTGCTCTCGAGTAAACAAATTTTCCTAATCTTTCTGTTCAAGCGCCATCTAC	2.89 RPM ratio (pull-down/input)
GATGATTGTTCTCCCAGCTGATGAATTCTAGGTATCGAGTAAACAAATTTTCCTAATCTTTCTGTTCAAGCGCCATCTAC	0.464 RPM ratio (pull-down/input)
GATGATTGTTCTCCCAGCTGATGAATTGTATCCTTCGAGTAAACAAATTTTCCTAATCTTTCTGTTCAAGCGCCATCTAC	1.61 RPM ratio (pull-down/input)
GATGATTGTTCTCCCAGCTGATGAATTCGCGCATTCGAGTAAACAAATTTTCCTAATCTTTCTGTTCAAGCGCCATCTAC	7.06 RPM ratio (pull-down/input)
GATGATTGTTCTCCCAGCTGATGAATTTGCGGCATCGAGTAAACAAATTTTCCTAATCTTTCTGTTCAAGCGCCATCTAC	1.14 RPM ratio (pull-down/input)
GATGATTGTTCTCCCAGCTGATGAATTCTCATGTTCGAGTAAACAAATTTTCCTAATCTTTCTGTTCAAGCGCCATCTAC	0.416 RPM ratio (pull-down/input)
GATGATTGTTCTCCCAGCTGATGAATTGCGCCACTCGAGTAAACAAATTTTCCTAATCTTTCTGTTCAAGCGCCATCTAC	7.19 RPM ratio (pull-down/input)
GATGATTGTTCTCCCAGCTGATGAATTGTTACGATCGAGTAAACAAATTTTCCTAATCTTTCTGTTCAAGCGCCATCTAC	0.792 RPM ratio (pull-down/input)
GATGATTGTTCTCCCAGCTGATGAATTATTCCGATCGAGTAAACAAATTTTCCTAATCTTTCTGTTCAAGCGCCATCTAC	0.214 RPM ratio (pull-down/input)
GATGATTGTTCTCCCAGCTGATGAATTAGGCGCCTCGAGTAAACAAATTTTCCTAATCTTTCTGTTCAAGCGCCATCTAC	1.35 RPM ratio (pull-down/input)
GATGATTGTTCTCCCAGCTGATGAATTTGACGCATCGAGTAAACAAATTTTCCTAATCTTTCTGTTCAAGCGCCATCTAC	1.22 RPM ratio (pull-down/input)
GATGATTGTTCTCCCAGCTGATGAATTTATTTGGTCGAGTAAACAAATTTTCCTAATCTTTCTGTTCAAGCGCCATCTAC	6.15 RPM ratio (pull-down/input)
GATGATTGTTCTCCCAGCTGATGAATTTGGCATCTCGAGTAAACAAATTTTCCTAATCTTTCTGTTCAAGCGCCATCTAC	6.36 RPM ratio (pull-down/input)
GATGATTGTTCTCCCAGCTGATGAATTTGTTGCGTCGAGTAAACAAATTTTCCTAATCTTTCTGTTCAAGCGCCATCTAC	6.75 RPM ratio (pull-down/input)
GATGATTGTTCTCCCAGCTGATGAATTCGGACCATCGAGTAAACAAATTTTCCTAATCTTTCTGTTCAAGCGCCATCTAC	0.399 RPM ratio (pull-down/input)
GATGATTGTTCTCCCAGCTGATGAATTTTGTGCCTCGAGTAAACAAATTTTCCTAATCTTTCTGTTCAAGCGCCATCTAC	1.84 RPM ratio (pull-down/input)
GATGATTGTTCTCCCAGCTGATGAATTGTTTTCCTCGAGTAAACAAATTTTCCTAATCTTTCTGTTCAAGCGCCATCTAC	4.78 RPM ratio (pull-down/input)
GATGATTGTTCTCCCAGCTGATGAATTGCATCTCTCGAGTAAACAAATTTTCCTAATCTTTCTGTTCAAGCGCCATCTAC	4.07 RPM ratio (pull-down/input)
GATGATTGTTCTCCCAGCTGATGAATTTAACGAGTCGAGTAAACAAATTTTCCTAATCTTTCTGTTCAAGCGCCATCTAC	0.208 RPM ratio (pull-down/input)
GATGATTGTTCTCCCAGCTGATGAATTGCCCATGTCGAGTAAACAAATTTTCCTAATCTTTCTGTTCAAGCGCCATCTAC	0.577 RPM ratio (pull-down/input)

Sequence	binding signal
GATGATTGTTCTCCCAGCTGATGAATTTCTAATCTCGAGTAAACAAATTTTCCTAATCTTTCTGTTCAAGCGCCATCTAC	0.288 RPM ratio (pull-down/input)
GATGATTGTTCTCCCAGCTGATGAATTTGTACTCTCGAGTAAACAAATTTTCCTAATCTTTCTGTTCAAGCGCCATCTAC	2.81 RPM ratio (pull-down/input)
GATGATTGTTCTCCCAGCTGATGAATTTTACGCGTCGAGTAAACAAATTTTCCTAATCTTTCTGTTCAAGCGCCATCTAC	0.624 RPM ratio (pull-down/input)
GATGATTGTTCTCCCAGCTGATGAATTGAATTACTCGAGTAAACAAATTTTCCTAATCTTTCTGTTCAAGCGCCATCTAC	1.28 RPM ratio (pull-down/input)
GATGATTGTTCTCCCAGCTGATGAATTACGATCATCGAGTAAACAAATTTTCCTAATCTTTCTGTTCAAGCGCCATCTAC	0.571 RPM ratio (pull-down/input)
GATGATTGTTCTCCCAGCTGATGAATTCTGTATGTCGAGTAAACAAATTTTCCTAATCTTTCTGTTCAAGCGCCATCTAC	4.95 RPM ratio (pull-down/input)
GATGATTGTTCTCCCAGCTGATGAATTGGTGAGATCGAGTAAACAAATTTTCCTAATCTTTCTGTTCAAGCGCCATCTAC	0.341 RPM ratio (pull-down/input)
GATGATTGTTCTCCCAGCTGATGAATTTAGCTGTTCGAGTAAACAAATTTTCCTAATCTTTCTGTTCAAGCGCCATCTAC	1.7 RPM ratio (pull-down/input)
GATGATTGTTCTCCCAGCTGATGAATTTTGTTCCTCGAGTAAACAAATTTTCCTAATCTTTCTGTTCAAGCGCCATCTAC	1.64 RPM ratio (pull-down/input)
GATGATTGTTCTCCCAGCTGATGAATTATTTCTTTCGAGTAAACAAATTTTCCTAATCTTTCTGTTCAAGCGCCATCTAC	0.419 RPM ratio (pull-down/input)
GATGATTGTTCTCCCAGCTGATGAATTATTCTGCTCGAGTAAACAAATTTTCCTAATCTTTCTGTTCAAGCGCCATCTAC	0.328 RPM ratio (pull-down/input)
GATGATTGTTCTCCCAGCTGATGAATTCAACACCTCGAGTAAACAAATTTTCCTAATCTTTCTGTTCAAGCGCCATCTAC	0.553 RPM ratio (pull-down/input)
GATGATTGTTCTCCCAGCTGATGAATTTGTTTTGTCGAGTAAACAAATTTTCCTAATCTTTCTGTTCAAGCGCCATCTAC	7.57 RPM ratio (pull-down/input)
GATGATTGTTCTCCCAGCTGATGAATTCTGCATTTCGAGTAAACAAATTTTCCTAATCTTTCTGTTCAAGCGCCATCTAC	6.51 RPM ratio (pull-down/input)
GATGATTGTTCTCCCAGCTGATGAATTGAATGATTCGAGTAAACAAATTTTCCTAATCTTTCTGTTCAAGCGCCATCTAC	0.737 RPM ratio (pull-down/input)
GATGATTGTTCTCCCAGCTGATGAATTTTTGACCTCGAGTAAACAAATTTTCCTAATCTTTCTGTTCAAGCGCCATCTAC	0.237 RPM ratio (pull-down/input)
GATGATTGTTCTCCCAGCTGATGAATTTGCTGCTTCGAGTAAACAAATTTTCCTAATCTTTCTGTTCAAGCGCCATCTAC	3.05 RPM ratio (pull-down/input)
GATGATTGTTCTCCCAGCTGATGAATTTCTCGTCTCGAGTAAACAAATTTTCCTAATCTTTCTGTTCAAGCGCCATCTAC	0.277 RPM ratio (pull-down/input)
GATGATTGTTCTCCCAGCTGATGAATTTAGGCATTCGAGTAAACAAATTTTCCTAATCTTTCTGTTCAAGCGCCATCTAC	5.38 RPM ratio (pull-down/input)
GATGATTGTTCTCCCAGCTGATGAATTCCCACGTTCGAGTAAACAAATTTTCCTAATCTTTCTGTTCAAGCGCCATCTAC	0.282 RPM ratio (pull-down/input)
GATGATTGTTCTCCCAGCTGATGAATTTTTGCATTCGAGTAAACAAATTTTCCTAATCTTTCTGTTCAAGCGCCATCTAC	6.58 RPM ratio (pull-down/input)
GATGATTGTTCTCCCAGCTGATGAATTTATTATGTCGAGTAAACAAATTTTCCTAATCTTTCTGTTCAAGCGCCATCTAC	5.83 RPM ratio (pull-down/input)
